# Source: the supplement of paper PMC10338343
# ± gives the standard deviation.
# Assays:
# [1] = tested on: MILI (PIWIL2) piRISC loaded with L1MC piRNA (26 nt); experiment: pre-steady-state target cleavage rate (min^-1); guide: L1MC piRNA 5'p-UAACUAAAUACUAUGCAAGCUGUAGG; higher = faster piRNA-guided slicing of the target;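 also: 1 nM active piRISC with 0.1 nM target library at 33 °C single turnover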
# How it was run: (§1)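 In HEPES–potassium acetate buffer at 33 °C, […] transcribed, DNA-blocked target RNA library was mixed with 1 nM active affinity-purified piRISC carrying one synthetic guide, with or without 500 nM GTSF1 partner protein, for 0–8 or 0–960 min. Uncleaved targets were sequenced and normalised to depth and to weakly complementary targets; three trials were pooled and k3 was capped at 0.0001 min^-1. The pre-steady-state cleavage rate followed from a burst-and-steady-state fit.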
# [2] = tested on: EfPiwi piRISC loaded with L1MC piRNA (26 nt); experiment: pre-steady-state target cleavage rate (min^-1); auxiliary factor: 500 nM Ephydatia muelleri Gtsf1; guide: L1MC piRNA 5'p-UAACUAAAUACUAUGCAAGCUGUAGG; MIWI and MILI are mouse PIWI proteins and EfPiwi is from a freshwater sponge; tags in brackets are library labels; higher = faster piRNA-guided slicing of the target
# How it was run: as §1
# [3] = auxiliary factor: 500 nM mouse GTSF1
# [4] = auxiliary factor: none (no GTSF1)
Sequence,"pre-steady-state target cleavage rate [1, 3]","pre-steady-state target cleavage rate [1, 4]",pre-steady-state target cleavage rate [2]
UCCUGGAACAGCUAGCAUAGUAUUUAGUUA,0.242 ± 0.019,0.00629 ± 0.0023,0.015 ± 0.0041
UCCUGGAUCAGCUUGCAUAGUAAUUUAGUUA,0.162 ± 0.018,0.00701 ± 0.0022,0.00371 ± 0.0025
UCCUGGAUGUGUUUGCAUAGUAUUUAGUUA,0.16 ± 0.019,0.00817 ± 0.0033,0.0181 ± 0.0055
UCCUCCUACGGCUUGCAUAGUAUUUAGUUA,0.298 ± 0.018,0.0137 ± 0.004,0.0667 ± 0.017
UCCUGGAACAGCUUGCAUAGUAAAUAGUUA,0.153 ± 0.021,0.0034 ± 0.0027,0.00589 ± 0.0023
UCCUCCUACAGCUUGCAUCGUAUUUAGUUA,0.129 ± 0.013,0.00682 ± 0.0021,0.0492 ± 0.014
UCCUCCGACAGCUUGCAUAGUAUUUAGUUA,0.25 ± 0.017,0.00881 ± 0.0021,0.101 ± 0.026
UCCUGGAACAGCUUGCAUAGUAUUUAGUUUA,0.321 ± 0.018,0.00981 ± 0.003,0.0245 ± 0.0071
UCCUGGAUCAGCUUGCAUAGUAUUAUGUUA,0.122 ± 0.021,0.00357 ± 0.0028,0.005 ± 0.0024
UCCUGGAUCAGGUUGCAUAGUAUUAAGUUA,0.144 ± 0.017,0.00601 ± 0.0021,0.00407 ± 0.0025
UCCUGGAUGUGCUUGCAUACUAUUUAGUUA,0.0281 ± 0.0064,0.00431 ± 0.0022,0.0112 ± 0.0036
UCCUGCUACAGCUUGCAUUGUAUUUAGUUA,0.248 ± 0.022,0.0081 ± 0.0028,0.00662 ± 0.0024
UCCUCCUACUGCUUGCAUAGAAUUUAGUUA,0.0415 ± 0.0062,0.00232 ± 0.002,0.00761 ± 0.0021
UCCUCCUACAGCUUGCAUAGUAGUUUAGUUA,0.23 ± 0.022,0.007 ± 0.0022,0.0131 ± 0.0052
UCCUGGAUGAGCUUGCAUAGUUUUUAGUUA,0.0248 ± 0.0073,0.00471 ± 0.0024,0.00485 ± 0.002
UCCUGGUACUGCUAGCAUAGUAUUUAGUUA,0.174 ± 0.02,0.0113 ± 0.003,0.00467 ± 0.0022
UCCUGGAUGUCCUGCAUAGUAUUUAGUUA,0.094 ± 0.013,0.00628 ± 0.0019,0.00358 ± 0.0026
